Test results reported in PubChem BioAssay AID1159580 (chemical genetic matrix, 2015).
In all, about 5,500 compounds went through this assay and about 2,000 (36%) were called active. Roughly 18% stayed inconclusive and do not appear here. No stated cut-off is given here; in the data, active means normalized growth mostly below about 0.91 (no sharp cut-off); inconclusive means no clear call, values can overlap the other calls; inactive means mostly above about 0.92. This is one part of the list.

Assay: chemical genetic growth profiling, strain panel (AID 1159580);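 further: tested at 20 µM; growth read once vehicle control cultures reached saturation at 30 °C; 1 = growth at the plate median or of vehicle wells; lower values mean less growth of the strain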
Conditions: growth OD

Measured: normalized growth

CCC1OC(=O)[C@H](C)C(=O)[C@H](C)[C@@H](OC2O[C@H](C)C[C@H](N(C)C)[C@H]2O)[C@](C)(OC)C2(CCCn3cnc(-c4cccnc4)c3)C[C@@H](C)C(=O)[C@H](C)[C@H]3N(C2)C(=O)O[C@]13C (some centres undefined)
inactive: S. cerevisiae deletion strains, locus YJR043C, strain POL32, active compounds read low 0.994 | S. cerevisiae deletion strains, locus YJR075W, strain HOC1, active compounds read low 0.99 | S. cerevisiae deletion strains, locus YKL009W, strain mrt4, active compounds read low 1.01 | S. cerevisiae deletion strains, locus YKL068W, active compounds read low 1.01 | S. cerevisiae deletion strains, locus YKL085W, strain MDH1 (second series), active compounds read low 0.998 | S. cerevisiae deletion strains, locus YKL085W, strain MDH1, active compounds read low 0.998 | S. cerevisiae deletion strains, locus YKL160W, strain elf1, active compounds read low 0.994 | S. cerevisiae deletion strains, locus YKL190W, strain CNB1, active compounds read low 1 | S. cerevisiae deletion strains, locus YKR001C, strain vps1, active compounds read low 0.997 | S. cerevisiae deletion strains, locus YKR026C, strain gcn3, active compounds read low 0.989 | S. cerevisiae deletion strains, locus YKR091W, strain srl3, active compounds read low 0.985 | S. cerevisiae deletion strains, locus YLL001W, strain dnm1, active compounds read low 0.984 | S. cerevisiae deletion strains, locus YLL026W, active compounds read low 0.988 | S. cerevisiae deletion strains, locus YLL041C, strain sdh2, active compounds read low 0.977 | S. cerevisiae deletion strains, locus YLR027C, strain aat2, active compounds read low 0.99 | S. cerevisiae deletion strains, locus YLR039C, strain RIC1, active compounds read low 1.02 | S. cerevisiae deletion strains, locus YLR058C, strain SHM2, active compounds read low 1 | S. cerevisiae deletion strains, locus YLR102C, strain apc9, active compounds read low 0.997 | S. cerevisiae deletion strains, locus YLR221C, strain rsa3, active compounds read low 0.973 | S. cerevisiae deletion strains, locus YLR258W, strain gsy2, active compounds read low 0.983 | S. cerevisiae deletion strains, locus YLR262C, strain YPT6 (second series), active compounds read low 0.978 | S. cerevisiae deletion strains, locus YLR262C, strain YPT6, active compounds read low 1.04 | S. cerevisiae deletion strains, locus YLR268W, strain sec22, active compounds read low 0.98 | S. cerevisiae deletion strains, locus YLR320W, strain mms22, active compounds read low 0.975 | S. cerevisiae deletion strains, locus YLR330W, strain CHS5, active compounds read low 1 | S. cerevisiae deletion strains, locus YLR342W, strain FKS1 (second series), active compounds read low 0.999 | S. cerevisiae deletion strains, locus YLR342W, strain FKS1, active compounds read low 1.01 | S. cerevisiae deletion strains, locus YLR357W, strain rsc2, active compounds read low 0.935 | S. cerevisiae deletion strains, locus YLR370C, strain arc18, active compounds read low 0.985 | S. cerevisiae deletion strains, locus YLR371W, strain rom2, active compounds read low 1.01 | S. cerevisiae deletion strains, locus YLR384C, strain iki3, active compounds read low 0.995 | S. cerevisiae deletion strains, locus YLR418C, strain cdc73, active compounds read low 0.979 | S. cerevisiae deletion strains, locus YML016C, strain PPZ1, active compounds read low 1.01 | S. cerevisiae deletion strains, locus YML032C, strain rad52, active compounds read low 1.01 | S. cerevisiae deletion strains, locus YML120C, strain ndi1, active compounds read low 0.966 | S. cerevisiae deletion strains, locus YML124C, strain tub3, active compounds read low 1.01 | S. cerevisiae deletion strains, locus YMR058W, strain fet3, active compounds read low 0.974 | S. cerevisiae deletion strains, locus YMR078C, strain ctf18, active compounds read low 1.01 | S. cerevisiae deletion strains, locus YMR125W, strain sto1, active compounds read low 1.01 | S. cerevisiae deletion strains, locus YMR129W, active compounds read low 0.974 | S. cerevisiae deletion strains, locus YMR205C, strain PFK2, active compounds read low 0.996 | S. cerevisiae deletion strains, locus YMR223W, strain ubp8, active compounds read low 1 | S. cerevisiae deletion strains, locus YMR231W, strain pep5, active compounds read low 0.98 | S. cerevisiae deletion strains, locus YMR263W, strain SAP30, active compounds read low 1 | S. cerevisiae deletion strains, locus YMR307W, strain GAS1, active compounds read low 0.93 | S. cerevisiae deletion strains, locus YNL067W, strain RPL9B, active compounds read low 1.01 | S. cerevisiae deletion strains, locus YNL071W, strain lat1, active compounds read low 0.99 | S. cerevisiae deletion strains, locus YNL128W, strain TEP1, active compounds read low 1.01 | S. cerevisiae deletion strains, locus YNL153C, strain GIM3, active compounds read low 1.01 | S. cerevisiae deletion strains, locus YNL209W, strain ssb2, active compounds read low 0.986 | S. cerevisiae deletion strains, locus YNL233W, strain BNI4, active compounds read low 1.01 | S. cerevisiae deletion strains, locus YNL248C, strain rpa49, active compounds read low 0.946 | S. cerevisiae deletion strains, locus YNL250W, strain rad50, active compounds read low 0.992 | S. cerevisiae deletion strains, locus YNL271C, strain bni1, active compounds read low 0.997 | S. cerevisiae deletion strains, locus YNL298W, strain CLA4, active compounds read low 0.995 | S. cerevisiae deletion strains, locus YNL307C, strain MCK1, active compounds read low 1.01 | S. cerevisiae deletion strains, locus YNL322C, strain KRE1 (second series), active compounds read low 0.968 | S. cerevisiae deletion strains, locus YNL322C, strain KRE1, active compounds read low 1 | S. cerevisiae deletion strains, locus YNR049C, strain mso1, active compounds read low 0.958 | S. cerevisiae deletion strains, locus YNR052C, strain pop2, active compounds read low 1.01 | S. cerevisiae deletion strains, locus YOL006C, strain TOP1, active compounds read low 1 | S. cerevisiae deletion strains, locus YOL012C, strain htz1 1.16 | S. cerevisiae deletion strains, locus YOL147C, strain pex11, active compounds read low 1 | S. cerevisiae deletion strains, locus YOR001W, strain rrp6, active compounds read low 1 | S. cerevisiae deletion strains, locus YOR061W, strain CKA2, active compounds read low 1.01 | S. cerevisiae deletion strains, locus YOR069W, strain VPS5, active compounds read low 1.01 | S. cerevisiae deletion strains, locus YOR070C, strain gyp1, active compounds read low 0.984 | S. cerevisiae deletion strains, locus YOR080W, strain dia2, active compounds read low 0.968 | S. cerevisiae deletion strains, locus YOR083W, strain WHI5, active compounds read low 1.01 | S. cerevisiae deletion strains, locus YOR106W, strain vam3, active compounds read low 0.994 | S. cerevisiae deletion strains, locus YOR136W, strain idh2, active compounds read low 1.01 | S. cerevisiae deletion strains, locus YOR144C, strain elg1, active compounds read low 1 | S. cerevisiae deletion strains, locus YOR184W, strain ser1, active compounds read low 0.996 | S. cerevisiae deletion strains, locus YOR265W, strain rbl2, active compounds read low 0.996 | S. cerevisiae deletion strains, locus YOR270C, strain vph1, active compounds read low 0.963 | S. cerevisiae deletion strains, locus YOR290C, strain snf2, active compounds read low 0.963 | S. cerevisiae deletion strains, locus YOR316C, strain cot1, active compounds read low 0.998 | S. cerevisiae deletion strains, locus YPL051W, strain arl3, active compounds read low 1 | S. cerevisiae deletion strains, locus YPL055C, strain LGE1, active compounds read low 1.02 | S. cerevisiae deletion strains, locus YPL078C, strain atp4, active compounds read low 0.984 | S. cerevisiae deletion strains, locus YPL106C, strain sse1, active compounds read low 0.943 | S. cerevisiae deletion strains, locus YPL240C, strain hsp82, active compounds read low 0.986 | S. cerevisiae deletion strains, locus YPL241C, strain CIN2, active compounds read low 1 | S. cerevisiae deletion strains, locus YPR119W, strain clb2, active compounds read low 1 | S. cerevisiae deletion strains, locus YPR141C, strain kar3, active compounds read low 1 | S. cerevisiae deletion strains, locus YPR163C, strain tif3, active compounds read low 1.01 | S. cerevisiae deletion strains, locus YPR167C, strain met16, active compounds read low 1 | S. cerevisiae deletion strains, strain wtn01, active compounds read low 0.977 | S. cerevisiae strains, strain wild type, active compounds read low 0.999
